Here are results for 40 compounds from PubChem BioAssay (Tox21).

Results filed as inconclusive are left out. Activity calls are given as the source filed them. Calls come from the whole dose curve.
% is set by controls: 0 for no effect and ±100 for the full control effect; potency is the fitted concentration of half-maximal effect.

Thyrotropin receptor (Homo sapiens), sequence (P16473 whole entry, looked up): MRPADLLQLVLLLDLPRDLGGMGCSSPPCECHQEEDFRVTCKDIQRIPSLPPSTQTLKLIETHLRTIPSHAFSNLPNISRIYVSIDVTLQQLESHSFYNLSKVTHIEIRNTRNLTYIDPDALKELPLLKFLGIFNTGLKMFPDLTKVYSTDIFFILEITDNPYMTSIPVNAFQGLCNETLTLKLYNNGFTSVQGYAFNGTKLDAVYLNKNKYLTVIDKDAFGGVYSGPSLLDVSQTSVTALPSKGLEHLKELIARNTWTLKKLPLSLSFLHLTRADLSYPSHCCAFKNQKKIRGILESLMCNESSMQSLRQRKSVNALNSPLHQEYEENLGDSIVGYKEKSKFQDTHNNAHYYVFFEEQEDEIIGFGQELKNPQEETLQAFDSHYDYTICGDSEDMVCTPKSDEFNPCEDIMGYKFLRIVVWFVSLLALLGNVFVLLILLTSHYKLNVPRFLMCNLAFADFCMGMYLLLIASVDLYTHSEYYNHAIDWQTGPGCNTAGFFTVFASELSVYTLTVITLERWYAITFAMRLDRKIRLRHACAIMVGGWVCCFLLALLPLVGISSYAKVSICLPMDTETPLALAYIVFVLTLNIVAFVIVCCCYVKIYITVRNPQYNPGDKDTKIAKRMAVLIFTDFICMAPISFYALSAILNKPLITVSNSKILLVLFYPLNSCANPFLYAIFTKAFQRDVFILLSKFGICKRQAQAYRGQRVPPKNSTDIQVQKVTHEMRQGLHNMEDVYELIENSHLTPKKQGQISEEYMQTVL

The assay has as its target Thyrotropin receptor (Homo sapiens) (UniProt P16473). Briefly: qHTS assay to identify small molecule antagonists of the thyroid stimulating hormone receptor (TSHR) signaling pathway (AID 1259385). Note: nearly all actives have a fitted effect of over 20% in size. The note with it: TSHR-HEK293 cAMP HTRF, TSH-stimulated antagonist mode; series mostly up to 92.4 µM; activity change, negative = inhibition: at the top concentration. An excerpt: U.S. Tox21 Program National Center for Advancing Translational Sciences [NCATS] NIH Chemical Genomics Center [NCGC] U.S. Environmental Protection Agency [EPA] National Institutes of Environmental Health Sciences [NIEHS] National Toxicology Program [NTP] U.S. Food and Drug Administration [FDA] Tox21 Assay Overview: TSHR is the receptor for thyrotropin (thyroid stimulating hormone or TSH), a member of the glycoprotein hormone family. TSH is released by the anterior pituitary gland and is the main regulator of thyroid gland growth and development. Upon binding circulating thyrotropin, a G-protein signal cascade activates adenylyl cyclase and […] cAMP concentration is increased. cAMP is a key second messenger involved extensively in cellular signal transduction pathways associated with the majority of G-protein coupled receptors (GPCRs). The activation of these GPCRs by neurotransmitters, lipids, nucleotides, peptides and hormones results in the activation or the inhibition of plasma membrane-bound adenylate cyclase through heterotrimeric G-proteins. A cell-based TSHR assay can be used to screen chemical compounds that modulate TSHR either in agonist or antagonist mode.
Tox21 Assay Protocol Summary: TSHR-Hek293 cells were dispensed at 800 cells/4uL/well in 1536-well white plates using a Multidrop dispenser. After the assay plates were incubated at a 37C/5% CO2 incubator for 18 hrs, 23 nL of compounds dissolved in DMSO, positive controls or DMSO only was transferred to the assay plate by a pin tool, followed by 1 ul medium containing Ro20-1724. For the antagonist mode screening, 1 uL of TSH was added on the top of the cell/compound mixtures to achieve a final agonist concentration of 1.5 ng/mL. After 30 min of incubation at room temperature, 2.5 ul/well of cAMP-d2 and 2.5 ul/well of anti-cAMP-cryptate were added respectively into the assay plates using a Flying Reagent Dispenser. The plates were incubated at room temperature for 1 hr. The fluorescence intensity in the plates was measured using an Envision plate reader. Each test compound was measured at 15 concentrations and in triplicates.
Consider `COC(=O)COc1ccc(Cl)cc1Cl`, for which the “activity change, negative = inhibition” value was -5% (inactive).

On to `CC(C)COP(=O)(OCC(C)C)OCC(C)C`, for which the “activity change, negative = inhibition” value is -7.97% (inactive).

On to `O=C(Nc1ccccc1)c1ccccc1I`, for which the “activity change, negative = inhibition” value is -0.183% (inactive).

Take `N#CCNCC#N`: the “activity change, negative = inhibition” value is 0.532% (inactive).

With `c1coc(-c2nc3ccccc3[nH]2)c1`, the “activity change, negative = inhibition” value is 1.93% (inactive).

Consider `CCCCc1ccc(O)cc1`, for which the “activity change, negative = inhibition” value was 1.82% (inactive).

`CC(=O)Nc1cc([As](=O)(O)O)ccc1O`: the “activity change, negative = inhibition” value was 1.64% [at 42.5 µM] (inactive).

Turning to `CCN(CC)C(C)C(=O)c1ccccc1` (stereo not given), the “activity change, negative = inhibition” value is 4.45% [at 42.5 µM] (inactive).

Take `O=C1c2ccccc2C(=O)c2ccccc21`: the activity change, negative = inhibition is -0.629% [at 19 µM] (inactive).

Turning to `CC(Cl)(Cl)[N+](=O)[O-]`, the “activity change, negative = inhibition” value is -0.443% (inactive).

Regarding `Cc1cc(C)c(C(=O)P(=O)(C(=O)c2c(C)cc(C)cc2C)c2ccccc2)c(C)c1`, the “activity change, negative = inhibition” value was 1.37% (inactive).

Regarding `CCCSP(=O)(OCC)Oc1ccc(Br)cc1Cl` (stereo not given), the “activity change, negative = inhibition” value is 1.91% [at 42.5 µM] (inactive).

Take `OCCBr`: the “activity change, negative = inhibition” value was -6.64% (inactive).

Regarding `Nc1cc2c3c(c1)C(c1ccccc1)=N[C@@H](NC(=O)c1cccnc1)C(=O)N3CC2`, the “activity change, negative = inhibition” value is -0.898% (inactive).

`c1ccc(N2CCNCC2)cc1`: the “activity change, negative = inhibition” value is 0.0232% [at 42.5 µM] (inactive).

For the compound `CC(C)[N+](=O)[O-]`, the “activity change, negative = inhibition” value was -0.426% (inactive).

`CCC/C(=N\OCC)C1=C(O)CC(CC(C)SCC)CC1=O` (stereo not given): the “activity change, negative = inhibition” value is 2.94% (inactive).

As to `CNC(=O)O/N=C(\C)SC`, the “activity change, negative = inhibition” value is 0.0756% (inactive).

With `CCC(C)(C)c1cc(-n2nc3ccccc3n2)c(O)c(C(C)(C)CC)c1`, the “activity change, negative = inhibition” value is -1.6% (inactive).

In the case of `COP(=S)(OC)Oc1ccc(S(N)(=O)=O)cc1`, the “activity change, negative = inhibition” value was -0.935% [at 42.5 µM] (inactive).

Turning to `CCOC(=O)CP(=O)(OCC)OCC`, the “activity change, negative = inhibition” value is -0.225% (inactive).

Turning to `C[C@H]1CCC[C@H](O)CCCCCc2cc(O)cc(O)c2C(=O)O1`, the “activity change, negative = inhibition” value is 3.93% (inactive).

Take `CCS(=O)(=O)C(C)(C)S(=O)(=O)CC`: the “activity change, negative = inhibition” value is -3.45% [at 42.5 µM] (inactive).

Turning to `ClC(Cl)Br`, the “activity change, negative = inhibition” value is -1.37% (inactive).

`CCCCN(CCCCO)N=O`: the “activity change, negative = inhibition” value is -0.238% (inactive).

On to `O=NN1CCN(N=O)CC1`, for which the “activity change, negative = inhibition” value is -2.99% (inactive).

`O=C(N[C@H]1CN2CCC1CC2)c1cc2ccoc2cn1`: the “activity change, negative = inhibition” value was -0.311% (inactive).

In the case of `O=P(O)(Oc1ccccc1)Oc1ccccc1`, the “activity change, negative = inhibition” value was -1.39% (inactive).

In the case of `CCOP(=S)(OCC)Oc1ncn(-c2ccccc2)n1`, the “activity change, negative = inhibition” value was -2.52% (inactive).

With `Nc1c(Br)cc([N+](=O)[O-])cc1[N+](=O)[O-]`, the “activity change, negative = inhibition” value is 3.32% (inactive).

`COP(=S)(OC)Oc1c(Cl)cc(C)cc1Cl`: the Potency is 54.5 µM (active).

Turning to `CC(C)(C)OC(=O)c1ncn2c1[C@@H]1CCCN1C(=O)c1c(Br)cccc1-2`, the “activity change, negative = inhibition” value is 0.309% [at 42.5 µM] (inactive).

Regarding `COC(=O)c1c(C(F)F)nc(C(F)(F)F)c(C2=NCCS2)c1CC(C)C`, the “activity change, negative = inhibition” value is -0.553% (inactive).

As to `Cc1cccc(C#N)c1`, the “activity change, negative = inhibition” value was -0.887% (inactive).

Consider `CN(C)CCc1ccc(O)cc1`, for which the “activity change, negative = inhibition” value is -0.172% [at 42.5 µM] (inactive).

Consider `[As]#[In]`, for which the “activity change, negative = inhibition” value was 0.992% (inactive).

Consider `CCCCP(CCCC)CCCC`, for which the “activity change, negative = inhibition” value was 0.0951% (inactive).

`OCCSCSCCO`: the “activity change, negative = inhibition” value was -0.987% (inactive).

Turning to `CC1=C(C(=O)O)N2C(=O)[C@@H](N)[C@H]2SC1`, the activity change, negative = inhibition was 2.26% [at 19 µM] (inactive).

On to `Cc1ncc2n1-c1ccc(Cl)cc1C(c1ccccc1F)=NC2`, for which the “activity change, negative = inhibition” value was -5.67% [at 42.5 µM] (inactive).
